Screening data (PubChem BioAssay)
Cycloheximide cs: counter-screen for Shiga toxin inhibitors: cycloheximide protein synthesis inhibition | cell reporter, cycloheximide protein synthesis inhibition counterscreen | max response, % | 300,000 compounds, 12% hits; in the data active means max response mostly above about 13%, no sharp cut-off; inactive means mostly below about 14%; further: read at 38.3 µM for the half of the compounds with a filed dose
Pf growth 48h: P. falciparum growth inhibition at 48 hours (one generation); P. falciparum luciferase growth in erythrocytes, 48 h; Potency, µM (top dose mostly 28.7 µM), hits mostly inhibitors; 310,000 compounds, 5.9% hits; AID 504832; active means well fitted inhibition curve with a large enough effect; inconclusive means small, poorly fitted or top-dose-only effect, or another doubt; inactive means no such curve, though single readings can be large or run the other way
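Luminescence readout; reporter = integrated firefly luciferase in P. falciparum. RBC culture at 2% hematocrit, 0.1% parasitemia final, 37 C/5% CO2; decreased signal taken as growth inhibition.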
Pf growth 96h: P. falciparum growth inhibition at 96 hour, primary screen for plastid delayed-death inhibitors. P. falciparum luciferase reporter growth, 96 h. Potency, µM (top dose mostly 28.7 µM), actives largely listed as inhibitors. 320,000 compounds, 6.9% hits. AID 504834; active means well fitted inhibition curve with a large enough effect; inconclusive means small, poorly fitted or top-dose-only effect, or another doubt; inactive means no such curve, though single readings can be large or run the other way
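Parasite growth measured via integrated firefly luciferase reporter in P. falciparum. Infected erythrocytes at 2% hematocrit, 0.05% parasitemia final were treated 96 hours at 37 C under 5% CO2, and luminescence was read.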
Shiga toxin inh: inhibitors of Shiga toxin in Vero cells; Vero cells, Shiga toxin protein synthesis inhibition reporter; inhibition, % at 38.7 µM; AID 2315; 290,000 compounds, 9.2% hits; in the data active means inhibition mostly above about 28%, no sharp cut-off; inactive means mostly below about 43%
SARS PLP yeast: blocks SARS-CoV papain-like protease in a yeast assay; 330,000 compounds, 0.19% hits; Potency, µM (top dose mostly 32.9 µM), actives largely listed as activators; S. cerevisiae expressing SARS-CoV PLpro, growth rescue; further: nearly all actives have a fitted effect of over 55% in size
NS1 function inh: influenza NS1 inhibition | Potency, µM (titrated, usually from 46.1 µM) | 270,000 compounds, 0.4% hits | AID 2326; further: actives are rising curves; nearly all actives have a fitted effect of over 50% in size
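Growth recovery, yeast-based: influenza A NS1 expressed in S. cerevisiae causes slow growth, and suppressors are detected by OD600. The parent strain without NS1 is used as positive control.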
A number is an active result; - = inactive; ? = inconclusive; . = no result shown; + = active, no number; [ ] = remark or other dose. Shown are actives, neighbours in structure and some others; about 21% of the full set was active somewhere. Unless noted, the call rests on the fitted dose curve.

SMILES | Cycloheximide cs | Pf growth 48h | Pf growth 96h | Shiga toxin inh | SARS PLP yeast | NS1 function inh
CC(Cl)OC(=O)Nc1cccc2cccnc12 (stereo not given) | - | . | . | - | . | .
CNC(=S)NNC(=O)COc1ccc(C)c(C)c1 | - | - | - | - | 13µM | -
CCN(CC)C(=O)COCc1cc(-c2ccc3c(c2)OCO3)on1 | 20.7 | - | - | - | - | -
COc1ccc2[nH]c3c(c2c1)CCN1C(=O)N([C@@H](C)C(=O)NCc2ccc(F)cc2)C(=O)[C@]31C | - | ? | ? | - | - | -
C[C@@]12C(=O)N(c3ccc(C(F)(F)F)cc3)C(=O)N1[C@@H]1c3ccccc3OC[C@@H]1[C@H]2c1ccccc1 | - | ? | 4.1µM | - | - | ?
Cc1occc1C(=O)Nc1ccc(S(=O)(=O)N2CCCC2)cc1 | - | - | - | 29 | - | -
CC12CN3CC(C)(CN(C1)C3c1ccc3c(c1)OCO3)C2O (stereo not given) | - | - | - | - | - | ?
O=C(CCS(=O)(=O)c1ccccc1)Nc1cccc(-c2nc3ccccc3s2)c1 | 57 | - | - | 79 | - | -
Cc1cc(N2CCN(C(=O)c3ccco3)CC2)n2ncnc2n1 | - | - | - | - | - | -
CC(=O)Nc1ccc(S(=O)(=O)n2nc(-c3ccc(C)cc3)nc2N)cc1 | - | - | 1.7µM | - | - | -
CCN(Cc1ccc(N(C)C)cc1)C(C)C(=O)Nc1ccc(S(=O)(=O)N2CCCC2)cc1 (stereo not given) | . | - | - | . | - | .
CN(C(=O)COC(=O)c1ccccc1OCc1ccc(Cl)cc1)c1c(N)n(Cc2ccccc2)c(=O)[nH]c1=O | . | ? | ? | . | - | .
Brc1ccccc1-c1nc2c3ccccc3ncn2n1 | . | - | - | . | - | .
C/C(=N\NC(=O)c1ccco1)c1cccc2ccccc12 | - | 9.28µM | - | - | - | -
Cc1nn(-c2ccccc2)c(Cl)c1/C=N/NC(=O)c1[nH]ncc1Br | 29 | - | - | 45 | - | -
O=C(/C=C/c1ccccc1[N+](=O)[O-])NCc1ccncc1 | - | - | ? | - | - | -
O=C(NCC(Cl)c1ccc2ccccc2c1)c1c(F)cccc1F (stereo not given) | 33 | -[0.00184 µM] | - | - | - | -
Cc1ccc(-c2c(C(=O)N/N=C/C3CC=CCC3)nnn2-c2nonc2N)cc1 (stereo not given) | - | ? | 9.3µM | - | - | -
Nc1c(C(=O)Nc2ccc(F)cc2)nnn1-c1cccc(C(F)(F)F)c1 | 15 | - | 9.3µM | - | - | .
Cc1nc2oc3ccc(F)cc3c(=O)c2cc1C(=O)NC(C)(C)C | 41 | - | - | 128 | - | -
O=C1C[C@H](c2ccc(-c3ccccc3)cc2)N1S(=O)(=O)c1ccccc1[N+](=O)[O-] | - | . | . | - | . | .
Cc1ccc(C(=O)Nc2ccc(F)cc2)cc1NC1=NC2CS(=O)(=O)CC2S1 (stereo not given) | - | - | 9.3µM | - | - | -
CC(=O)Nc1ccc(N2C(=O)CSC2c2ccccc2)cc1 (stereo not given) | - | - | ? | - | - | -
COc1c(O)c(O)c2oc(-c3ccccc3)cc(=O)c2c1OC | - | ? | ? | - | - | -
CCC(=O)c1ccc(OCC(=O)OCC(=O)NCC2CCCO2)cc1 (stereo not given) | 19 | - | - | - | - | -
SMILES | Cycloheximide cs | Pf growth 48h | Pf growth 96h | Shiga toxin inh | SARS PLP yeast | NS1 function inh
O=C(Nc1ccc(F)cc1)C(=O)C1C(=O)Nc2ccccc21 (stereo not given) | - | - | - | 55.2 | - | -
CC1CCCN(C(=S)Nc2ccc(Nc3ccccc3)cc2)C1 (stereo not given) | 23 | - | - | 99 | - | -
CCN1C(=O)/C(=C\c2ccco2)C(C(=O)OC)=C1C | - | ? | - | - | - | -
COCCn1nnnc1C(c1cc2c(C)cc(C)cc2[nH]c1=O)N1CCCCCC1 (stereo not given) | - | 11.7µM | - | - | - | -
CC1CCN(C(=O)CCc2nnc(-c3ccccc3)o2)CC1 | 43 | - | ? | 97 | ? | -
O=C(CNC(=O)c1ccc([N+](=O)[O-])cc1)c1ccccc1 | 46 | - | - | 95 | - | -
O=C(N/C(=C/c1cccnc1)C(=O)N1CCOCC1)c1ccccc1Br | - | - | - | - | - | -
C(=N\Nc1ccccn1)/c1ccc2c(c1)OCCO2 | 35.2 | - | - | 32.6 | - | .
CCSc1nc2n(n1)C(c1cccc(F)c1)C1=C(CCCC1=O)N2 (stereo not given) | - | ? | ? | - | - | -
